Measurements published in PubChem BioAssay (NCI).
Where “and” joins values, the source holds several entries; their conditions need not be identical. Equal values may be shown once. The panel holds about 79,000 compounds, 15% with a hit somewhere; the sample as a whole holds those more often. The source holds several records for some structures; these can differ, active in one and inactive in another. Calls of active or inactive are those of the source. Rule as the data show it: active = growth inhibition above about 70%; inactive = the rest.

Experiments:
[1] = NCI Yeast Anticancer Drug Screen. Data for the rad50 strain (AID 155);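 also: 0% = growth of vehicle-only cultures of the same strain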; conditions: S. cerevisiae rad50 strain growth inhibition, stronger effect = higher value
In short: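 Compounds were tested on a yeast strain with an engineered DNA damage repair alteration; the reported value is growth inhibition normalised to vehicle treatment.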

[2] = NCI Yeast Anticancer Drug Screen. Data for the mec2-1 strain (AID 157); conditions: S. cerevisiae mec2-1 strain, stronger effect = higher value
In short: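 Strain: mec2-1 (DNA repair/cell cycle alteration). Compound exposure, then growth measured; inhibition expressed relative to vehicle.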

[3] = NCI Yeast Anticancer Drug Screen. Data for the sgs1 mgt1 strain (AID 161);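 also: 0% = growth of cultures given vehicle only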; conditions: S. cerevisiae sgs1 mgt1 strain, stronger effect = higher value
In short: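 Genetically altered yeast, compound exposure, growth inhibition relative to vehicle.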

[4] = NCI Yeast Anticancer Drug Screen. Data for the cln2 rad14 strain (AID 165);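 also: 0% = growth equal to vehicle treated cultures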; conditions: S. cerevisiae cln2 rad14 strain, stronger effect = higher value
In short: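 Compounds are applied to the cln2 rad14 yeast strain, and growth is then compared with that of vehicle-treated cultures to give inhibition.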

[5] = NCI Yeast Anticancer Drug Screen. Data for the bub3 strain (AID 167); conditions: S. cerevisiae bub3 mutant strain, stronger effect = higher value
In short: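 Growth of a checkpoint-deficient yeast mutant is measured after compound exposure. Values represent inhibition relative to vehicle.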

[6] = NCI Yeast Anticancer Drug Screen. Data for the mlh1 rad18 strain (AID 175); conditions: S. cerevisiae mlh1 rad18 strain growth inhibition, stronger effect = higher value
In short: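 Read-out is yeast growth inhibition, calculated against vehicle-only controls. The compound was applied to a strain engineered with DNA damage repair alterations.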

[7] = at 5.0 µM (retest, dose inferred, filed as 0.5)
[8] = at 50.0 µM (retest, dose inferred, filed as 5.0)

Measured: growth inhibition

COc1cc(O)ccc1C(=S)SC
inactive: [1]; [7] 6% | [2]; [7] 1% | [2]; [8] 18% | [2]; at 50.0 µM 29.6% | [3]; [7] 5% | [3]; [8] 66% | [3]; at 50.0 µM 42.5% | [4]; [7] 0% | [4]; [8] 29% | [4]; at 50.0 µM 9% | [5]; [7] -5% | [5]; [8] 33% | [5]; at 50.0 µM -6.9% | [6]; [7] 12% | [6]; at 50.0 µM 30.9%
active: [1]; [8] 78% | [1]; at 50.0 µM 85% | [6]; [8] 87%

CC(C)C1=CC23CCC4C(C)(C(=O)O)CCCC4(C)C2CC1C1C(=O)OC(=O)C13 (stereo not given)
active: [1]; [7] 93% | [1]; [8] 99% | [1]; at 50.0 µM 99.3% and 99.5% | [2]; [7] 96% | [2]; [8] 100% | [2]; at 50.0 µM 99.5% and 99.7% | [3]; [7] 87% | [3]; [8] 100% | [4]; [7] 85% | [4]; [8] 99% | [4]; at 50.0 µM 99% and 98.5% | [5]; [7] 90% | [5]; [8] 99% | [5]; at 50.0 µM 99% and 99.5% | [6]; [7] 90% | [6]; [8] 99% | [6]; at 50.0 µM 99.4% and 99.5%
99.6% (active) and 49.5% (inactive): [3]; at 50.0 µM

Nc1nc(N)c2nc3c4ccccc4c4ccccc4c3nc2n1
active: [5]; at 50.0 µM 74.5%
inactive: [1]; [7] 2% | [1]; [8] 35% | [1]; at 50.0 µM 56.5% | [2]; [7] 1% | [2]; [8] 30% | [2]; at 50.0 µM 38.5% | [3]; [7] 0% | [3]; [8] 32% | [3]; at 50.0 µM 21.7% | [4]; [7] 1% | [4]; [8] 3% | [4]; at 50.0 µM 68.8% | [5]; [7] 7% | [5]; [8] 38% | [6]; [7] 5% | [6]; [8] 44% | [6]; at 50.0 µM 69.5%

Cc1cc(/C=C/C2CCC3CC(C)CCC3N2CCO)c(C)n1-c1ccccc1 (stereo not given)
active: [1]; [8] 95% | [1]; at 50.0 µM 99.1% | [2]; [8] 99% | [2]; at 50.0 µM 98.8% | [3]; [8] 100% | [3]; at 50.0 µM 99.2% | [4]; [8] 90% | [4]; at 50.0 µM 98.8% | [5]; [8] 98% | [5]; at 50.0 µM 98% | [6]; [8] 97% | [6]; at 50.0 µM 97.9%
inactive: [1]; [7] 16% | [2]; [7] 19% | [3]; [7] 26% | [4]; [7] 12% | [5]; [7] 21% | [6]; [7] 17%

COC1/C=C/OC2(C)Oc3c(C)c(O)c4c(c3C2=O)C(=O)C=C(NC(=O)/C(C)=C\C=C\C(C)C2OC(C)(C)OC(C2C)C(C)C(OC(C)=O)C1C)C4=O (stereo not given)
inactive: [1]; [7] 2% | [1]; at 50.0 µM 51.9% | [2]; [7] 30% | [2]; at 50.0 µM 57.3% | [3]; [7] -3% | [3]; at 50.0 µM 60.8% | [4]; [7] 1% | [4]; at 50.0 µM 57% | [5]; [7] 2% | [5]; at 50.0 µM 45.8% | [6]; [7] 3% | [6]; at 50.0 µM 60.8%
active: [1]; [8] 89% | [2]; [8] 79% | [3]; [8] 73% | [4]; [8] 89% | [5]; [8] 74% | [6]; [8] 92%

O=C1OC(CN2CCOCC2)CN1/N=C/c1ccc([N+](=O)[O-])o1 (stereo not given)
86% (active) and 69.8% (inactive): [3]; at 50.0 µM
active: [3]; [8] 80% | [6]; [8] 76%
75.7% (active) and 34.3% (inactive): [6]; at 50.0 µM
inactive: [1]; [7] 6% | [1]; [8] 50% | [1]; at 50.0 µM 65.8% and -2.7% | [2]; [7] 8% | [2]; [8] 41% | [2]; at 50.0 µM 26.6% and 14.2% | [3]; [7] 18% | [4]; [7] 1% | [4]; [8] 51% | [4]; at 50.0 µM 38.3% and -8.55% | [5]; [7] -4% | [5]; [8] 9% | [5]; at 50.0 µM 36.6% and 0.1% | [6]; [7] 13%

Oc1ccccc1C=Nc1ccccc1N=Cc1ccccc1O
active: [1]; at 50.0 µM 85% and 81.4% | [2]; [8] 98% and 85% | [2]; at 50.0 µM 78.9% and 89% | [3]; [8] 76% and 91% | [6]; [8] 98% and 97% | [6]; at 50.0 µM 76.3% and 93%
67.8% (inactive) and 91.3% (active): [3]; at 50.0 µM
52% (inactive) and 86% (active): [5]; [8]
68% (inactive) and 96% (active): [1]; [8]
67% (inactive) and 87.2% (active): [5]; at 50.0 µM
inactive: [1]; [7] -16% and -2% | [2]; [7] -34% and -4% | [3]; [7] -12% and -1% | [4]; [7] 7% and -12% | [4]; at 50.0 µM 59.5% and 8.6% | [5]; [7] 14% and -3% | [6]; [7] -17% and -4%
39% (inactive) and 95% (active): [4]; [8]

CCCCCCC(CCCCCCCCCCC(=O)OCC(CC)CC)OC(=O)CC (stereo not given)
inactive: [1]; [7] -4% | [1]; [8] -4% | [1]; at 50.0 µM 21.2% | [2]; [7] -3% | [2]; [8] -6% | [2]; at 50.0 µM 7.9% | [3]; [7] -4% | [3]; [8] -23% | [3]; at 50.0 µM 7.4% | [4]; [7] -2% | [4]; [8] -13% | [4]; at 50.0 µM 21.4% | [5]; [7] -3% | [5]; [8] -5% | [5]; at 50.0 µM -6.9% | [6]; [7] -3% | [6]; [8] -6% | [6]; at 50.0 µM 39.5%

C1=C(c2ccccc2)N(CCc2ccccc2)C(c2ccccc2)=CN1Cc1ccccc1
inactive: [1]; [7] -7% | [2]; [7] 1% | [3]; [7] 7% | [4]; [7] 2% | [5]; [7] 9% | [6]; [7] -4%
active: [1]; [8] 95% | [1]; at 50.0 µM 98.4% | [2]; [8] 97% | [2]; at 50.0 µM 98.5% | [3]; [8] 97% | [3]; at 50.0 µM 98.6% | [4]; [8] 96% | [4]; at 50.0 µM 98.5% | [5]; [8] 95% | [5]; at 50.0 µM 98.2% | [6]; [8] 97% | [6]; at 50.0 µM 98.7%

NC(C/[N+]([O-])=N/O)C(=O)O (stereo not given)
inactive: [1]; [7] 18% | [1]; [8] 21% | [1]; at 50.0 µM 40.7% and 47.2% and 57.1% | [2]; [7] 10% | [2]; [8] 13% | [2]; at 50.0 µM 11.1% and 22.1% and 33.5% | [3]; [7] 46% | [3]; [8] 51% | [3]; at 50.0 µM 36.2% and 39.5% and 48.1% | [4]; [7] 37% | [4]; [8] -28% | [4]; at 50.0 µM 5.75% and 1.45% and 18.8% | [5]; [7] 46% | [5]; [8] 4% | [5]; at 50.0 µM -0.3% and 17.1% and 21.9% | [6]; [7] 25% | [6]; [8] 38% | [6]; at 50.0 µM 31.9% and 35.6% and 46.6%

CC(C)CC(Nc1c(O)ccc2ccccc12)C(=O)O (stereo not given)
active: [1]; [8] 98% | [1]; at 50.0 µM 98.8% | [2]; [8] 99% | [2]; at 50.0 µM 99.4% | [3]; [8] 99% | [3]; at 50.0 µM 99.3% | [4]; [8] 99% | [4]; at 50.0 µM 72.7% | [5]; [8] 99% | [5]; at 50.0 µM 95.2% | [6]; [8] 99% | [6]; at 50.0 µM 99.3%
inactive: [1]; [7] 24% | [2]; [7] 0% | [3]; [7] 17% | [4]; [7] 11% | [5]; [7] 15% | [6]; [7] 45%

O=C(O)c1ccc(Nc2cnc3ccc(C(F)(F)F)cc3n2)cc1
inactive: [1]; [7] 18% | [1]; [8] 16% | [1]; at 50.0 µM 60.9% | [2]; [7] 4% | [2]; [8] 12% | [2]; at 50.0 µM 41.2% | [3]; [7] 10% | [3]; [8] 13% | [3]; at 50.0 µM 18.2% | [4]; [7] 5% | [4]; [8] 12% | [4]; at 50.0 µM -0.05% | [5]; [7] 5% | [5]; [8] 12% | [5]; at 50.0 µM 4.9% | [6]; [7] 16% | [6]; [8] 16% | [6]; at 50.0 µM 6.7%

O=C(/C=C/c1cccnc1)c1ccccc1
inactive: [1]; [7] 2% | [1]; [8] 48% | [1]; at 50.0 µM 9.2% and 25.8% | [2]; [7] 0% | [2]; [8] 67% | [2]; at 50.0 µM -9.2% and 41.6% | [3]; [7] -1% | [3]; [8] 65% | [3]; at 50.0 µM -15.7% and 61.4% | [4]; [7] 5% | [4]; [8] 14% | [4]; at 50.0 µM 15.1% and 3.65% | [5]; [7] 0% | [5]; [8] 40% | [5]; at 50.0 µM -10% and 25.5% | [6]; [7] 4% | [6]; [8] 36% | [6]; at 50.0 µM -21.9% and 69.2%

N#Cc1c(/N=C/c2ccccc2Cl)sc2c1CCC2
inactive: [1]; [7] 18% | [1]; [8] -14% | [1]; at 50.0 µM 20.1% | [2]; [7] -14% | [2]; [8] -4% | [2]; at 50.0 µM -0.55% | [3]; [7] -1% | [3]; [8] 10% | [3]; at 50.0 µM 12.1% | [4]; [7] 26% | [4]; [8] 11% | [4]; at 50.0 µM 4.2% | [5]; [7] 0% | [5]; [8] -10% | [5]; at 50.0 µM 23.9% | [6]; [7] -1% | [6]; [8] -20% | [6]; at 50.0 µM 13.2%

CC(=O)Nc1nc([N+](=O)[O-])c(C(C)C)s1
inactive: [1]; [7] 4% | [1]; [8] 1% | [1]; at 50.0 µM 10.1% | [2]; [7] -2% | [2]; [8] 4% | [2]; at 50.0 µM 10.6% | [3]; [7] 3% | [3]; [8] 4% | [3]; at 50.0 µM -1.85% | [4]; [7] -6% | [4]; [8] -4% | [4]; at 50.0 µM 1.55% | [5]; [7] -3% | [5]; [8] 9% | [5]; at 50.0 µM -7.8% | [6]; [7] 5% | [6]; [8] 15% | [6]; at 50.0 µM 18.2%
